# PubChem BioAssay (NCATS)
# Results filed as inconclusive are left out. Activity calls are given as the source filed them. The call rests on the fitted dose curve; in most records, active means well fitted cell-killing curve with a large enough effect; inconclusive means small, poorly fitted or top-dose-only effect, or effect the other way; inactive means no such curve, though single readings can be large or run the other way.
# Tests used:
# [1] = Quantitative High-Throughput drug screen in 47 multiple myeloma cell lines against the NCATS MIPE library collection: UTMC2_PLB cell viability assay (AID 1919868); details: CellTiter-Glo ATP luminescence, 48 h; viability (% of DMSO control): at 45.8 µM (top of the series); further: nearly all actives have a fitted effect of over 55% in size
# Procedure, shortened: (§1)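 500 cells/well; MIPE 4.0 drugs pin-transferred; 48 h, 37C, 5% CO2. CellTiter-Glo, 5 min RT, luminescence. Controls: DMSO 100%, media 0%.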
# [2] = Quantitative High-Throughput drug screen in 47 multiple myeloma cell lines against the NCATS MIPE library collection: PE2_PLB cell viability assay (AID 1919869); further: nearly all actives have a fitted effect of over 35% in size
# Procedure, shortened: as §1
# [3] = Quantitative High-Throughput drug screen in 47 multiple myeloma cell lines against the NCATS MIPE library collection: RPMI8226_ATCC cell viability assay (AID 1919871); further: nearly all actives have a fitted effect of over 30% in size
# Procedure, shortened: as §1
# [4] = Quantitative High-Throughput drug screen in 47 multiple myeloma cell lines against the NCATS MIPE library collection: OPM2_DSMZ cell viability assay (AID 1919872); further: nearly all actives have a fitted effect of over 30% in size
# Procedure, shortened: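 CellTiter-Glo luminescence (ATP) after 48 h compound exposure, 37C/5% CO2; 500 cells/well; MIPE 4.0 approved/investigational drugs pinned in; DMSO = 100%, media only = 0% viability.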
# [5] = Quantitative High-Throughput drug screen in 47 multiple myeloma cell lines against the NCATS MIPE library collection: KMS28BM_JCRB cell viability assay (AID 1919874); further: nearly all actives have a fitted effect of over 35% in size
# Procedure, shortened: as §1
# [6] = Quantitative High-Throughput drug screen in 47 multiple myeloma cell lines against the NCATS MIPE library collection: PCM6_Riken cell viability assay (AID 1919870); further: nearly all actives have a fitted effect of over 30% in size
# Procedure, shortened: as §1
# [7] = Quantitative High-Throughput drug screen in 47 multiple myeloma cell lines against the NCATS MIPE library collection: KMS11_JCRBsus cell viability assay (AID 1919873); further: nearly all actives have a fitted effect of over 50% in size
# Procedure, shortened: as §1
# Potency means the concentration at half of the fitted maximal effect.
smiles,measurement,setting,value
N#Cc1c(N(CC(=O)O)CC(=O)O)sc(C(=O)O)c1CC(=O)O,Potency,[1],23.5 µM (active)
same,Potency,[2],14.8 µM (active)
same,Potency,[3],inactive
same,Potency,[4],inactive
same,Potency,[5],inactive
Cn1c(=O)c(Oc2ccc(F)cc2F)cc2cnc(NC3CCOCC3)nc21,Potency,[4],inactive
same,Potency,[5],inactive
FC(F)(F)c1ccc(C=Cc2nc(COc3ccc(CCCCn4ccnn4)cc3)co2)cc1,Potency,[1],0.0833 µM (active)
same,Potency,[6],0.0118 µM (active)
same,Potency,[7],0.0235 µM (active)
COc1cc2ncn(-c3cc(OCc4ccccc4S(C)(=O)=O)c(C#N)s3)c2cc1OC,Potency,[2],1.05 µM (active)
same,Potency,[6],inactive
same,Potency,[3],inactive
same,Potency,[4],inactive
CC1(C)CC(=O)c2c(C(F)(F)F)nn(-c3ccc(C(N)=O)c(NC4CCC(O)CC4)c3)c2C1 (configuration not stated),Potency,[2],0.118 µM (active)
same,Potency,[4],0.166 µM (active)
same,Potency,[7],0.0118 µM (active)
C[C@@]1(c2cc(-c3cncnc3)c(F)cc2F)CCSC(N)=N1,Potency,[1],inactive
same,Potency,[6],2.96 µM (active)
same,Potency,[3],inactive
same,Potency,[5],13.2 µM (active)
O=C(O)c1nc(=O)[nH]c(=O)[nH]1,Potency,[6],inactive
same,Potency,[3],10.2 µM (active)
same,Potency,[4],inactive
same,Potency,[7],11.5 µM (active)
CCC[C@H](Nc1nc(-c2ccc(NC(=O)NCC)c(OC)c2)ncc1C)c1cccnc1,Potency,[1],0.001 µM (active)
same,Potency,[2],0.001 µM (active)
same,Potency,[4],0.0083 µM (active)
same,Potency,[7],0.0012 µM (active)
COc1ccc2ccc(=O)oc2c1CC=C(C)C,Potency,[2],inactive
same,Potency,[6],inactive
CC1(COc2ccc3c(c2)ncn3-c2ccc3cccc(N4CCC(N)CC4)c3n2)COC1,Potency,[2],0.0148 µM (active)
same,Potency,[3],20.9 µM (active)
same,Potency,[4],0.743 µM (active)
same,Potency,[5],0.372 µM (active)
O=C(O)c1ccc(O)c2ncc(N3CCOCC3)cc12,Potency,[2],16.6 µM (active)
same,Potency,[6],inactive
same,Potency,[4],inactive
CC(C)(OCc1nn(Cc2ccccc2)c2ccccc12)C(=O)O,Potency,[2],inactive
same,Potency,[6],inactive
same,Potency,[3],inactive
same,Potency,[4],inactive
same,Potency,[7],inactive
same,Potency,[5],inactive
CNC(=O)[C@H](CC1=CN=C2C=CCC=C12)NC(=O)[C@@H](CC(=O)NO)CC(C)C,Potency,[1],18.7 µM (active)
same,Potency,[4],inactive
same,Potency,[5],5.9 µM (active)
Cn1cnc(-c2cc3nccc(Oc4ccc(NC(=S)NC(=O)Cc5ccccc5)cc4F)c3s2)c1,Potency,[1],0.132 µM (active)
same,Potency,[2],13.2 µM (active)
same,Potency,[7],20.9 µM (active)
CCCCOCCOc1nc(-c2ccc(C(=O)O)c(F)c2)sc1C,Potency,[3],10.5 µM (active)
same,Potency,[4],inactive
same,Potency,[7],inactive
same,Potency,[5],inactive
COc1c(C)c2c(c(O)c1CC=C(C)CCC(=O)OCCN1CCOCC1)C(=O)OC2,Potency,[2],4.18 µM (active)
same,Potency,[3],4.18 µM (active)
same,Potency,[4],13.2 µM (active)
CN(CC=CC#CC(C)(C)C)Cc1cccc2ccccc12,Potency,[7],inactive
same,Potency,[5],inactive
CO[C@@H]1C(N(C)C(=O)c2ccccc2)C[C@H]2O[C@]1(C)n1c3ccccc3c3c4c(c5c6ccccc6n2c5c31)C(=O)NC4=O (some centres not stated),Potency,[1],2.64 µM (active)
same,Potency,[2],3.72 µM (active)
same,Potency,[3],5.26 µM (active)
same,Potency,[7],2.35 µM (active)
Cc1ccc2c(=O)c3cccc(CC(=O)O)c3oc2c1C,Potency,[2],20.9 µM (active)
same,Potency,[6],23.5 µM (active)
same,Potency,[3],inactive
same,Potency,[7],inactive
same,Potency,[5],inactive
COc1ccc(-c2ccc3ncc4c(c3c2)n(-c2ccc(N3CCNCC3)c(C(F)(F)F)c2)c(=O)n4C)cn1,Potency,[3],0.332 µM (active)
Cc1c(C(=O)Nc2ccc(N3C[C@@H](C)O[C@@H](C)C3)nc2)cccc1-c1ccc(OC(F)(F)F)cc1,Potency,[2],inactive
same,Potency,[6],inactive
same,Potency,[3],16.6 µM (active)
same,Potency,[4],23.5 µM (active)
same,Potency,[7],inactive
CCC(=O)N1CCN(c2ccc(-n3c(=O)ccc4cnc5ccc(-c6cnc7ccccc7c6)cc5c43)cc2C(F)(F)F)CC1,Potency,[1],0.0469 µM (active)
same,Potency,[2],0.0093 µM (active)
same,Potency,[4],0.0264 µM (active)
CCCCc1ccc(NS(=O)(=O)c2ccc(C)c(C(=O)N3CCN(c4cccc(C)c4C)CC3)c2)cc1,Potency,[6],26.4 µM (active)
same,Potency,[3],20.9 µM (active)
same,Potency,[5],16.6 µM (active)
Cc1ccc(C(=O)N(CCCN)[C@@H](c2oc3cc(Cl)ccc3c(=O)c2Cc2ccccc2)C(C)C)cc1,Potency,[6],9.35 µM (active)
same,Potency,[4],inactive
same,Potency,[7],inactive
C=C[C@@H]1CN2CCC1C[C@@H]2C(O)c1ccnc2ccc(OC)cc12 (some centres not stated),Potency,[1],inactive
same,Potency,[2],inactive
same,Potency,[4],inactive
same,Potency,[7],inactive
same,Potency,[5],inactive
C=C1c2cccc(O)c2C(O)=C2C(=O)[C@@]3(O)C(O)=C(C(N)=O)C(=O)[C@@H](N(C)C)[C@@H]3[C@@H](O)[C@H]12,Potency,[6],16.6 µM (active)
CCOC(=O)N1c2ccc(C(F)(F)F)cc2[C@@H](N(Cc2cc(C(F)(F)F)cc(C(F)(F)F)c2)C(=O)OC)C[C@H]1CC,Potency,[6],inactive
same,Potency,[3],9.35 µM (active)
same,Potency,[4],9.35 µM (active)
